Screens deposited in PubChem BioAssay by several laboratories.
This is a sample that favours compounds with a hit; in the whole collection about 1.3% have one here.
SRC2 inh = human SRC2 (NCOA2) inhibition | HEK293 GAL4-SRC2 luciferase reporter, luminescence | inhibition, % at 9 µM | actives 0.17% (n = 370,000);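 active = inhibition above the mean inhibition of all tested compounds plus 3 SD, set per campaign, cut at about 52% in these data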;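 also: 0% = DMSO treated cells and 100% = cells given Gossypol at 36 µM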
Target sequence (Q15596 whole entry, looked up, the tested form may be a part): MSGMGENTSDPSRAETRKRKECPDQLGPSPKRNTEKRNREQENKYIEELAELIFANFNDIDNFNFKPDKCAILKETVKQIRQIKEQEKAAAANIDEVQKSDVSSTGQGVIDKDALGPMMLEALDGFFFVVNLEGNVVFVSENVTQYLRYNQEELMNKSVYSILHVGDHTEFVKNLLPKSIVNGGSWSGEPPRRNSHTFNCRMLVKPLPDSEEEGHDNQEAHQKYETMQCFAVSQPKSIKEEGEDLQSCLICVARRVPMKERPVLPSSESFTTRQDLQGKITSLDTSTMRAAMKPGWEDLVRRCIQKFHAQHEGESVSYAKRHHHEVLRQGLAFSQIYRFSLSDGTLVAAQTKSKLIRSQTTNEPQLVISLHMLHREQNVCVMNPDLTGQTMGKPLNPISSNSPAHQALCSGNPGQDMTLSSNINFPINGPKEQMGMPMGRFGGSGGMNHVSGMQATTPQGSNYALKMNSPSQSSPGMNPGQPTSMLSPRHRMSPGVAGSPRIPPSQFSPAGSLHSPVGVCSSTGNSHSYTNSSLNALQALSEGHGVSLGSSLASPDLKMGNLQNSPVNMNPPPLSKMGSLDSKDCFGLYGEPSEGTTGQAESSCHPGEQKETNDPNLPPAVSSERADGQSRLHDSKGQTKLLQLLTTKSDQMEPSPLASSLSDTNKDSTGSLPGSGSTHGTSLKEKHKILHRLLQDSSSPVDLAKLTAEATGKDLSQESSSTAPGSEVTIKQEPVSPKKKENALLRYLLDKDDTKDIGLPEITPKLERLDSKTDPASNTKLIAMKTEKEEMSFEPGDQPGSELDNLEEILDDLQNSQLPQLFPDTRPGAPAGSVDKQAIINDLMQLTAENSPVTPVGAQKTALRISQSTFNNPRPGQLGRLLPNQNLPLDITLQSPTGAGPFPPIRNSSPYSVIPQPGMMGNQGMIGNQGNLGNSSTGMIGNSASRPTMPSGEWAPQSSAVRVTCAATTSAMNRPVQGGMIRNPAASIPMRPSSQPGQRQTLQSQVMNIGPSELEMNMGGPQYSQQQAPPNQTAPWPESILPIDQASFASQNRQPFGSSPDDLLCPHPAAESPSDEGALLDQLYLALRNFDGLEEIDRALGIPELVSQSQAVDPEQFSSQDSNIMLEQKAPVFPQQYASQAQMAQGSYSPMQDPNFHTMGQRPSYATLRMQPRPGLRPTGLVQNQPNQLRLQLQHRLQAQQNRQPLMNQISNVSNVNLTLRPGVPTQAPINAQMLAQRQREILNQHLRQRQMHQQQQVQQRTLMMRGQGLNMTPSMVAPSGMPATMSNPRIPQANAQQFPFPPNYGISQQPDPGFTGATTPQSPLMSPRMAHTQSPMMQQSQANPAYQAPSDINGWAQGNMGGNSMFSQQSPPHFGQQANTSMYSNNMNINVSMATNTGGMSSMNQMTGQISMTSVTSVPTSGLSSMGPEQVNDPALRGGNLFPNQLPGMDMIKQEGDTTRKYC
NR5A2 inv ag = suppresses constitutive activity of human LRH-1 | O00482 | HEK293T StAR-luciferase reporter, LRH-1 transfected, 24 h | inhibition, % at 3.6 µM | actives 0.13% (n = 360,000) | AID 602396;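 active = inhibition above the mean inhibition of all tested compounds plus 3 SD, cut at about 73% in these data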;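 also: 0% = DMSO wells and 100% = reporter-only cells lacking LRH-1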
NCOA3 inh = inhibitors of human steroid receptor coactivator 3 (SRC3); Q9Y6Q9; HEK293 GAL4-SRC3 luciferase reporter, luminescence; inhibition, % at 3.6 µM; actives 0.17% (n = 360,000); AID 588352;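 active = inhibition above a per-campaign cutoff, the mean of all compounds plus 3 SD, cut at about 60% in these data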;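 also: 0% = DMSO-treated cells and 100% = gossypol-treated cells at 36 µM; higher means less SRC3-driven luciferase light from the GAL4 reporter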
NR2F2 inh = blocks human COUP-TFII nuclear receptor; inhibition, % at 8.6 µM; HEK293T NGFI-A luciferase reporter, luminescence; actives 0.7% (n = 370,000); P24468; AID 686940;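 active = inhibition above a per-plate cutoff, mean inhibition of test wells between control levels plus 3 SD, cut at about 38% in these data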;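 also: cells cotransfected with COUP-TFII expression vector driving the NGFI-A reporter; 0% = median of COUP-TF2 test wells and 100% = reporter-only cells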
SRC1 inh = inhibits human SRC1 coactivator; inhibition, % at 3.6 µM; HEK293 GAL4-SRC1 luciferase reporter, luminescence; Q15788; actives 0.12% (n = 360,000);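 active = inhibition above the campaign mean plus 3 SD, with each screening campaign given its own cutoff, cut at about 60% in these data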;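 also: 0% = DMSO treated cells and 100% = gossypol at 36 µM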
Gli-Sufu block = Gli-Sufu pathway antagonism | Sufu-KO-LIGHT fibroblasts, Gli luciferase reporter luminescence | actives 0.74% (n = 340,000) | inhibition, % at 5 µM;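 active = inhibition above about 55%, limit read from the data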;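 also: 0% = DMSO-treated cells and 100% = wells with medium but no cells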
Gal4-VP16 ctr = counter-screen for COUP-TFII antagonists: inhibitors of VP16; shares compounds with NR2F2 inh; HEK293 Gal4-VP16 luciferase reporter, luminescence; inhibition, % at 8.5 µM; actives 25% (n = 2,500); AID 687007; in the data active = inhibition above about 13%
COUP-TFII conf = COUP-TFII (NR2F2) inhibition, confirmation assay | inhibition, % at 8.5 µM | AID 687008 | actives 45% (n = 2,500) | shares compounds with NR2F2 inh | HEK293 NGFI-A luciferase reporter, luminescence;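 active = mean inhibition over three repeats above a set limit taken from the earlier primary screen, cut at about 38% in these data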;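 also: 100% = cells given the luciferase reporter alone without the COUP-TF2 vector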
Numbers without * were called inactive; . = no result given.

SMILES	SRC2 inh	NR5A2 inv ag	NCOA3 inh	NR2F2 inh	SRC1 inh	Gli-Sufu block	Gal4-VP16 ctr	COUP-TFII conf
Cc1ccc(CNC(=O)C(=O)NCC2OCCN2S(=O)(=O)c2ccc(Br)cc2)cc1 (centres undefined)	8	24	24	48*	-48	6	-2	12
O=C1N(c2ccccc2)C[C@@H]2C[C@@H](c3cc4ccccc4o3)N3CCC[C@@]123	54*	95*	88*	80*	90*	76*	9	74*
N#Cc1ccc(/C=C2\CC3(OC(=O)c4cccc(F)c4)CCCN2C3)cc1 (centres undefined)	5	.	.	-31	.	.	.	.
O=C(NCCc1c[nH]c2ccccc12)C(=O)NCC(c1cccnc1)N1CCN(c2ccccc2)CC1 (centres undefined)	28	28	21	67*	16	13	0	34
COc1ccc(-c2cc(=O)[nH]c3ccccc23)cc1	-29	19	-8	6	0	-17	.	.
C=C(C)Cn1c(N2CCN(c3ccc(OC)cc3)CC2)nc2c1c(=O)n(C)c(=O)n2C	-3	11	14	41*	4	29	3	15
CC(=O)Nc1ccc(-c2csc(Nc3cc(C)ccn3)n2)cc1	-22	-40	-21	53*	-18	-49	-79	-28
COc1cccc2sc(Nc3nnc(-c4ccccc4Cl)o3)nc12	4	40	-6	-6	-8	3	.	.
O=S1(=O)c2ccc(N3CC[C@@H](O)C3)cc2OCCCN1C1CC1	4	.	.	-9	.	.	.	.
CCNc1ccc(S(=O)(=O)NCCN(C)C)cc1[N+](=O)[O-]	24	24	15	-9	-11	6	.	.
COC(=O)CCCNC(=O)CCc1nnc(-c2ccc(-c3ccccc3)cc2)o1	57*	-23	-14	52*	-10	-16	12	11
COC(=O)C1=C(C)N(Cc2cccc(C(F)(F)F)c2)C(=NCc2cc(OC)c(OC)c(OC)c2)NC1c1cccc(F)c1 (centres undefined)	10	.	.	1	.	.	.	.
O=[N+]([O-])c1ccc(C[n+]2cccc3c4ccccc4ccc32)cc1	9	33	29	58*	28	22	-1	30
CCNC(=O)C[C@H]1CC[C@H]2[C@@H](COc3ccc(NC(=O)Nc4ccccc4)cc3C(=O)N2C)O1	16	.	.	3	.	.	.	.
C[n+]1cc(-c2ccccc2)n2c1CCCCC2	.	6	6	.	-17	20	.	.
CCOCc1nc(N)nc(N)c1-c1cccc(Cl)c1	-7	23	-12	57*	-13	.	-11	-4
COc1ccc(OC)c(S(=O)(=O)N(CC(=O)NC2CCC(C)CC2)c2cc(C)cc(C)c2)c1 (centres undefined)	-14	.	.	-18	.	.	.	.
Cc1oc(-c2ccc(Cl)cc2)nc1CSCC(=O)NC1CCN(Cc2ccccc2)CC1	-7	26	11	52*	9	-8	15*	57*
O=S1(=O)c2ccc(N3CCC[C@H]3CO)cc2O[C@@H]2CCN1C2	-26	.	.	-10	.	.	.	.
CCOC(=O)N1CCN(C(=O)c2ccc3c(=O)n(-c4ccccc4F)c(=S)[nH]c3c2)CC1	3	13	20	-11	-6	33	.	.
Cc1cnc(NC(=O)c2ccc3c(c2)OCCO3)s1	67*	8	22	46*	8	10	-5	20
Cc1nc(SCC(=O)N2CCCCCC2)c2c(=O)n(C)c(=O)n(CC(C)C)c2n1	18	16	15	42*	16	16	0	23
CCc1ccc(N2C(=O)C[C@@](C#N)(C(=O)OC)[C@H]2c2ccccc2)cc1	-10	.	.	-13	.	.	.	.
COC(=O)[C@]1(C)CCC[C@@]2(C)C3CC[C@@]4(C)C[C@]3(CCC21)CC(=O)N4 (some centres undefined)	-8	19	14	4	-3	30	.	.
Nc1c(Cl)ncnc1NCCc1ccc(O)cc1	22	21	14	47*	27	21	6	32
SMILES	SRC2 inh	NR5A2 inv ag	NCOA3 inh	NR2F2 inh	SRC1 inh	Gli-Sufu block	Gal4-VP16 ctr	COUP-TFII conf
CCCCc1ccc2nc(NC(=O)c3ccc(Br)o3)sc2c1	.	.	.	-33	.	.	.	.
COC(=O)c1ccc(N2C(c3ccsc3)=Cc3cc4c(cc3C2CC(=O)c2ccco2)OCO4)cc1 (centres undefined)	23	28	.	43*	.	.	-1	8
N=C1C=CC(=C(c2ccc(N)cc2)c2ccc(N)cc2)C=C1	-19	46	55	46*	30	51	14*	63*
COc1ccc(C(=O)Nc2ccccc2N2CCN(C(=O)C(C)C)CC2)cc1Cl	-14	14	-9	8	6	6	.	.
CCCC(=O)OC12CCCN(C1)/C(=C/c1cccc(N(C)C)c1)C2 (centres undefined)	0	.	.	1	.	.	.	.
COc1ccc(CN(C)C(=O)c2ccc(OCC(=O)Nc3cccc(C(F)(F)F)c3)c(OC)c2)c(OC)c1	17	12	29	71*	7	10	2	59*
CC1(C)CC2CC(C)(CN2S(=O)(=O)c2ccc(C(=O)Nc3cccc(S(=O)(=O)N4CCOCC4)c3)cc2)C1 (centres undefined)	20	44	24	68*	7	27	1	63*
COc1ccc(-c2cc3nc(C)n(N)c(=O)c3s2)cc1	71*	28	70*	66*	58	76*	60*	77*
CN(C)CCCNc1c2c(nc3ccccc13)CCC2	-34	-16	17	-15	20	11	.	.
COc1ccc(Nc2nc(NCC3CCCO3)c3ccccc3n2)c(OC)c1 (centres undefined)	-4	6	22	8	13	41	.	.
Cn1c(=O)cc(OCCCC(=O)Nc2cc(C(F)(F)F)ccn2)c2ccccc21	.	.	.	71*	.	.	16*	28
O=C(NCCc1ccccc1F)c1ccc2c(c1)OCCO2	90*	64	74*	96*	76*	69*	63*	84*
CN(C)c1ncnc2[nH]ncc12	-7	-9	1	-1	9	-6	.	.
O=C(NCC(c1ccco1)N1CCc2ccccc2C1)c1ccc(Cl)c([N+](=O)[O-])c1 (centres undefined)	-13	3	8	-20	-4	-6	.	.
Cc1cc(C)cc(NC(=O)OC2CCC23CCCCC3)c1 (centres undefined)	-13	.	.	19	.	.	.	.
Cc1cc(C(=O)NN=Cc2cccc(O)c2)n[nH]1	-39	.	.	-30	.	.	.	.
COc1ccc(CCN(Cc2cccs2)S(=O)(=O)c2ccc(F)cc2)cc1OC	31	.	.	47*	.	.	4	14
CN1[C@@H](Cc2ccccc2)COc2cc(N3CCCC3)ccc2S1(=O)=O	14	.	.	27	.	.	.	.
